An excerpt weighted towards active compounds, which were near 2.4% of everything screened.
D2 PAM-1: positively modulates the human D2 dopamine receptor allosterically. P14416. HEK293 T-REx D2, calcium flux, EC20 dopamine potentiation. potentiation, % at 10 µM. actives 0.34% (n = 340,000);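 active = potentiation over 3 SD above the plate norm, cut at about 30% in these data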; note: 0% is about no effect
Target sequence (P14416 whole entry, looked up): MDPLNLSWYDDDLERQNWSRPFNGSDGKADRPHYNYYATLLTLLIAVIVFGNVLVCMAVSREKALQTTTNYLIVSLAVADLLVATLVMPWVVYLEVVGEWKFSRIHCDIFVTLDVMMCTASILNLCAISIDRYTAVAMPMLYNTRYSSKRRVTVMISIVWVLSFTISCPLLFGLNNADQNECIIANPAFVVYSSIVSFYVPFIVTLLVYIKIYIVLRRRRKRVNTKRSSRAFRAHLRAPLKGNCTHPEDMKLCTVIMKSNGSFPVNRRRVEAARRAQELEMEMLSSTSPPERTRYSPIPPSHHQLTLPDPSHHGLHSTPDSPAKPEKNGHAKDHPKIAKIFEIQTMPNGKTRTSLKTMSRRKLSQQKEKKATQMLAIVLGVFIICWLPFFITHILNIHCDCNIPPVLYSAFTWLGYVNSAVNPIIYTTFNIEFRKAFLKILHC
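Using a no-wash calcium dye in inducible, force-coupled HEK293 Trex cells expressing D2, we tracked fluorescence each second for 180 s after compound, then for 180 s after EC20 dopamine to detect augmented signalling.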
D2 PAM-2: human D2 receptor positive allosteric modulation; P14416; DiscoveRx D2 beta-arrestin cells, luminescence, 90 min; 100% = 57 uM dopamine signal; potentiation, % (concentration not given with the values); actives 0.23% (n = 360,000); AID 624464; in the data active = potentiation above about 50%; inconclusive = mostly about 30% to 49%
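PathHunter beta-arrestin assay in DiscoveRx D2 cells. Compounds were added with an EC20 of dopamine (50 nM final) for 90 min at 37 deg C. Luminescence was read 1 h after detection reagent, with 57 uM dopamine as the EC100 control.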
D2 antag: antagonists of human D2 dopamine receptor | actives 2% (n = 340,000) | P14416 | inhibition, % at 10 µM | HEK293 TREx D2 cells, calcium flux, dopamine EC80; in the data active = inhibition above about 30%; inactive = below that, where a call was filed; note: 0% is about no effect
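Compounds are added to dye-loaded, induced HEK293 T-REx cells coupled to calcium release via D2; after a 3 min kinetic read an EC80 dopamine stimulus is given and fluorescence is recorded for 3 more min.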
D2 ag-1: activates the human D2 dopamine receptor; P14416; activation, % (test concentration not listed); actives 0.084% (n = 360,000); DiscoveRx PathHunter D2 beta-arrestin, luminescence, 90 min; 100% = 57 uM dopamine signal; in the data active = activation above about 40%; inconclusive = between about 15% and that limit
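DiscoveRx PathHunter D2 beta-arrestin cells (2,100/well) attached overnight, then compound-stimulated 90 min at 37 C in HBSS/10 mM HEPES/0.1% Tween-20 buffer; beta-galactosidase complementation read by luminescence after 1 h at ambient temperature. Dopamine 57 uM final (EC100) as control.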
D2 ag-2: agonists of human D2 dopamine receptor; HEK293 T-REx D2 cells, calcium flux agonist mode; activation, % at 2 µM; actives 0.53% (n = 340,000);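 active = activation over 3 SD above normal in the single-dose calcium agonist read, cut at about 30% in these data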; note: 0% is about no effect
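Agonism scored from kinetic calcium signal (1 read/sec, 180 s) following compound pin transfer, after a 10 s baseline. Cells: HEK293 Trex line expressing inducible D2 receptor coupled to calcium, dye-loaded after overnight culture at 30 C.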
* hit, by the source's call; ? = inconclusive; . = no result given; ! = not active in a repeat.

SMILES | D2 PAM-1 | D2 PAM-2 | D2 antag | D2 ag-1 | D2 ag-2
CCc1ccc2c(c1)NC(c1ccc(C)cc1)=NC(c1cccs1)=N2 | -10.5 | . | . | . | -0.6
O=C(C[n+]1ccccc1)Nc1cc(C(F)(F)F)ccc1Cl | 3.8 | -44.4 | 1.9 | -2.4 | -1.0
CNC(=O)N(O)C1N(/N=C/c2ccc(C)cc2)C(=S)SC1(C)C (configuration not stated) | -4.0 | -10.0 | -4.3 | -3.7 | -0.1
O=C(c1ccc2ncsc2c1)N1CCCCC1 | -6.4 | -5.9 | -4.8 | -2.6 | 0.6
CCCN1C2CCCC1CC(NC(=O)c1ccccc1)C2 (configuration not stated) | -8.5 | -22.3 | 30.1* | -0.1 | 3.0
O=C1CC(N2CCN(c3ccccc3)CC2)C(=O)N1c1cccc(Br)c1 (configuration not stated) | 36.7* | -3.6 | 1.8 | -5.8 | 0.9
N/C(=N\OC(=O)c1ccc(Cl)cc1)c1cccnc1 | -10.4 | 26.6 | 8.4 | ? | 0.3
COc1ccc(C(=O)Nc2ccc(C(=O)OCC(=O)c3cccc4ccccc34)cc2)cc1 | -0.5 | -17.3 | 76.4* | 2.6 | 0.9
COc1ccc(CC(=O)Nc2ccc3nc(SC)sc3c2)cc1OC | -21.7 | 0.8 | 20.8 | 3.8 | 33.3*
O=C(CC(c1ccccc1)c1cc(Br)ccc1O)NCCCN1CCOCC1 (configuration not stated) | -5.5 | -6.6 | -2.4 | -5.2 | -0.1
Cc1cc([N+](=O)[O-])ccc1NC(=O)/C=C/c1cccs1 | -19.9 | -27.1 | 43.8* | -2.9 | -1.0
Cc1ccc(NC(=O)CS(=O)CC(=O)N(CC(=O)NC2CCCC2)c2cccc(C)c2C)cc1 (configuration not stated) | -22.4 | -27.1 | 55.4* | 0.2 | 0.3
Cc1cc(C)c(C#N)c(N2CCN(Cc3ccccc3)CC2)n1 | -26.8 | -21.3 | 73.8* | -0.4 | 0.7
CCN(CC)C(=O)Cn1c(=O)n(CCCCCC(=O)NCc2ccccc2Cl)c(=O)c2sccc21 | -12.2 | . | . | . | 0.2
Cc1ccc(C)c(N2CCN(CCCNC(=O)c3ccc4nc(CCc5ccccc5)oc4c3)CC2)c1 | . | . | . | . | -0.3
COc1ccc(SCCC(=O)NCc2ccncc2)cc1 | -14.4 | 1.2 | 32.1* | 0.8 | -0.4
Oc1ccc(N=Cc2ccc(-c3cccs3)s2)cc1 | 8.5 | 56.5* | -0.6 | 11.9 | 0.0
C=CCNC(=S)NNC(=O)CC12CC3CC(CC(C3)C1)C2 | -5.2 | -5.8 | 33.6* | -3.1 | 0.3
CC(=O)N1CCN(CC(=O)NC(=O)Nc2ccc3c(c2)OCCO3)CC1 | 0.2 | 13.4 | 7.0 | 2.8 | 0.3
CCN(C(=O)c1cnc(N2CCN(c3ncccn3)CC2)c2ccccc12)c1cccc(Cl)c1 | 25.1 | -13.7 | 46.5* | -3.2 | 1.0
CCC(C)NC(=O)c1cnn2c(C)c3c(nc12)CCCC3 (configuration not stated) | 32.7* | 4.0 | 13.8 | -2.7 | -1.6
C[N+](C)(C)CCOC(=O)CCC(=O)OCC[N+](C)(C)C | . | 0.5 | . | -4.6 | .
O=S(=O)(NCc1ccccc1)c1ccc(S(=O)(=O)N2CCCCC2)cc1 | -4.4 | 0.5 | 4.9 | -1.5 | 0.0
CC1CCC(C(C)C)C(OC(=O)COC(=O)c2ccc(=O)[nH]c2)C1 (configuration not stated) | 15.7 | -7.0 | 6.2 | 0.6 | 1.7
O=C(Nc1cccc2ccccc12)c1ccc([N+](=O)[O-])o1 | -11.4 | 7.8 | 1.5 | 2.0 | 0.2
SMILES | D2 PAM-1 | D2 PAM-2 | D2 antag | D2 ag-1 | D2 ag-2
COc1ccccc1C(=O)Nc1nc2ccc(S(=O)(=O)N3CCCC3)cc2s1 | -7.8 | . | . | . | 0.5
COc1ccc(S(=O)(=O)N2CCN(Cc3ccc4c(c3)OCO4)CC2)c2ccccc12 | -10.1 | -4.6 | 31.3* | -3.3 | 0.4
CCC(Nc1ccc(-c2nc(-c3cccnc3)no2)cc1[N+](=O)[O-])c1ccccc1 (configuration not stated) | 0.9 | . | . | . | 1.0
CN(CC(=O)Nc1cccc(S(=O)(=O)N(C)C)c1)Cc1ccccc1 | -28.3 | -7.7 | 32.9* | -1.4 | -0.7
CN(C)CCC=C1c2ccccc2CCc2ccccc21 | -29.4 | -36.0 | 63.6* | -4.0 | -0.4
Cc1cc(C)cc(NC(=O)C(=O)NCCc2sc(-c3cccc(F)c3)nc2C)c1 | 3.8 | . | . | . | 0.5

Bioassay records (PubChem)
